Assay results from PubChem BioAssay AID485270 (The Scripps Research Institute Molecular Screening Center, 2010).
About 5,800 (1.8%) of roughly 330,000 compounds were called active. No stated cut-off is given here; in the data, active means inhibition mostly above about 38% (no sharp cut-off); inactive means mostly below about 40%. This excerpt belongs to a sample that is enriched for actives.

biological target: Orexin/Hypocretin receptor type 1 (Homo sapiens) (UniProt O43613); experiment: antagonists of human orexin 1 receptor (OX1R) (AID 485270); settings: OX1R-expressing cells, FRET antagonist read-out; at 6.6 µM; hits give high values;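 further: 0% = agonist challenge alone and 100% = reference antagonist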
Sequence (O43613 whole entry, looked up): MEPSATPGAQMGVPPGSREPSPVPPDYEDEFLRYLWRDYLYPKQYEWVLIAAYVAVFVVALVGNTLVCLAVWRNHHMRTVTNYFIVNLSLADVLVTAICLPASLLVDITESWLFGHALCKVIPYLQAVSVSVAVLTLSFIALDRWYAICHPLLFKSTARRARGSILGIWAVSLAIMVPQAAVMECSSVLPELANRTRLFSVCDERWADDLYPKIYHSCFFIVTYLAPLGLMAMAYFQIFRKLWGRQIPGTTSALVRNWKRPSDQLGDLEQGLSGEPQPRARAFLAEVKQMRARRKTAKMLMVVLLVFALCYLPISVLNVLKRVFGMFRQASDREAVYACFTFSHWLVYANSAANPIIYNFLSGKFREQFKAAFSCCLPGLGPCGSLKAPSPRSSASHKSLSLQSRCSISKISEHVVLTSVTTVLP

SMILES	inhibition
CC1CN(C(=O)c2ccc([N+](=O)[O-])s2)CC(C)O1 (stereo unspecified)	49.6% (active)
C=CC[C@@H](CC(=O)N[C@@H](CO)Cc1ccccc1)C(=O)N[C@H](COC(=O)[C@H](CC=C)CC(=O)OC(C)(C)C)Cc1ccccc1	3.4% (inactive)
Cc1cccc(NC(=O)NC(=S)NC(=O)c2ccccc2)c1	39.1% (inactive)
CC[C@]12c3[nH]c4ccc(OC)cc4c3CCN1C(=O)C(CC(=O)NCCN1CCOCC1)C[C@@H]2C(=O)N1CCN(C(=O)C2CC2)CC1 (stereo partly specified)	17.4% (inactive)
CCCCNS(=O)(=O)CCNCc1ccccc1OC	5.19% (inactive)
Cc1ccc(C2(C)NC(=O)N(CC(=O)N3CC(=O)Nc4ccccc43)C2=O)cc1 (stereo unspecified)	2.94% (inactive)
CC1O[C@H](OC2C(COC3OC(CO)C(O)[C@H](O)C3O)OC(OC3CC[C@]4(C)C(CC[C@@]5(C)[C@@H]4C=C[C@]46OC[C@@]7(CCC(C)(C)C[C@H]74)C(O)C[C@@]56C)C3(C)C)C(O)C2O)C(O)C(O)C1O (stereo partly specified)	0.25% (inactive)
O=C(COc1cccnc1[N+](=O)[O-])Nc1ccc(Cl)cc1F	9.99% (inactive)
O=C(OCCN1C(=O)c2ccccc2C1=O)[C@@H]1CC(O)CN1S(=O)(=O)c1ccccc1[N+](=O)[O-] (stereo partly specified)	7.02% (inactive)
Cc1ccc(CNC(=O)CCNS(=O)(=O)c2cccc3nonc23)cc1	9.03% (inactive)
N#C/C(=C\c1ccc(-c2cccc([N+](=O)[O-])c2)o1)C(=O)NCCN1CCOCC1	43.6% (inactive)
CCn1nnnc1SCC(=O)c1ccc(C)cc1C	12.5% (inactive)
Cc1ccc(C)c(-c2nnc(NC(=O)CS(=O)(=O)c3ccccc3)o2)c1	12.7% (inactive)
Cc1cc(-c2ccc(C)c(S(=O)(=O)NCCCN(Cc3ccccc3)C(C)C)c2)on1	22.4% (inactive)
O=C(COC(=O)c1cccc(Cl)c1)NC(=O)NCc1ccccc1	4.12% (inactive)
Cc1ccccc1-c1ccc(Nc2ccc(C(=O)N3CCOCC3)cc2)nn1	20.7% (inactive)
O=C(COC(=O)Cc1ccc([N+](=O)[O-])cc1)NC1CCCCCC1	2.43% (inactive)
Nc1[nH][nH]c(=O)c1N=Nc1ccc2c(c1)OCO2	84.8% (active)
Cc1onc(-c2ccccc2Cl)c1C(=O)NCCn1ccc2ccccc21	69.4% (active)
Cc1nc2ccccc2n1CC(O)c1ccccc1 (stereo unspecified)	17.1% (inactive)
O=C(Nc1ccc2nc3n(c(=O)c2c1)CCCC3)c1ccc(Cl)nc1	4.47% (inactive)
COC(=O)[C@]1(Cc2ccccc2)N[C@H](CN(C)S(=O)(=O)c2ccc(OC(F)(F)F)cc2)[C@@H]2C(=O)N(C)C(=O)[C@@H]21	5.12% (inactive)

SMILES	inhibition
CCN(C[C@H]1N[C@@](CC)(C(=O)OC)[C@H]2C(=O)N(Cc3ccccc3)C(=O)[C@@H]12)S(=O)(=O)c1ccccc1	6.85% (inactive)
COc1ccc(NC(=O)Nc2ccc3c(c2)C(=O)N([C@H](C)CO)C[C@H](C)[C@@H](CN(C)C(=O)Nc2ccc4c(c2)OCO4)O3)cc1	8.87% (inactive)
COc1ccc(C(=O)NCC(=O)N/N=C/c2ccc([N+](=O)[O-])s2)cc1OC	44% (inactive)
CNC[C@H]1Oc2c(NC(=O)C3CCCCC3)cccc2C(=O)N([C@H](C)CO)C[C@@H]1C	6.17% (inactive)
O=C(O)C1CCCN(S(=O)(=O)c2cccc3cccnc23)C1 (stereo unspecified)	4.71% (inactive)
COc1ccc2nc3n(c(=O)c2c1)-c1cc(C)ccc1C(=O)NC3Cc1ccc(O)cc1 (stereo unspecified)	4.12% (inactive)
Cc1ccc(NC(=O)CSc2nnc(-c3cnccn3)n2Cc2ccco2)cc1C	18.9% (inactive)
COc1ccccc1-c1sc2ccccc2c1C#CC1(O)CCCCC1	6.27% (inactive)
Cc1ccc(C)c(NC(=O)COC(=O)c2nn(C)c(=O)c3ccccc23)c1	4.64% (inactive)
Cc1cc(CNC(=O)c2cccc([N+](=O)[O-])c2)c2ccccc2n1	58.6% (inactive)
CC(C)(C)OC(=O)C[C@@H]1C/C=C\C[C@@H](CC(=O)NCCO)C(=O)N[C@H](Cc2c[nH]c3ccccc23)COC1=O	3.99% (inactive)
COc1cccc(C(=O)OCC(=O)c2[nH]c(C)c(C(C)=O)c2C)c1	12.8% (inactive)
C[C@H]1CN([C@@H](C)CO)C(=O)Cc2cc(NC(=O)Cc3ccccc3)ccc2O[C@H]1CN(C)S(=O)(=O)c1cccs1	8.68% (inactive)
CCN(CC)S(=O)(=O)c1ccc(N2CCCC2)c(NC(=O)c2ccc([N+](=O)[O-])o2)c1	25.5% (inactive)
CC(=O)c1cccc(OCC(=O)OCC(=O)Nc2cc(S(=O)(=O)N3CCCCC3)ccc2C)c1	9.5% (inactive)
O=[N+]([O-])c1cccc2ncccc12	22.2% (inactive)
C[C@H](NS(=O)(=O)c1ccc(Cl)cc1)C(=O)OCC(=O)N1CCOCC1	1.59% (inactive)
Cc1cc(C(=O)OCC(=O)N2C(C)CCCC2C)c2ccccc2n1 (stereo unspecified)	10.9% (inactive)
O=C(CN1CCCC1)N1CCN(c2ccccc2)CC1	3.2% (inactive)
Cc1ccc2c(c1)c1ncnc(N3CCc4ccccc4C3)c1n2C	74.4% (active)
O=C1c2ccccc2C(=O)N1c1cccc2ccccc12	17% (inactive)
CC1CCCCC12NC(=O)N(CC(=O)N1CCN(c3ccccc3)CC1)C2=O (stereo unspecified)	-1.13% (inactive)

SMILES	inhibition
COc1cccc(CC2(CO)CCCN(Cc3nc(-c4cccs4)oc3C)C2)c1 (stereo unspecified)	45% (active)
CN(C)CCNC(=O)c1[nH]nc2c1CCc1ccccc1-2	3.78% (inactive)
NS(=O)(=O)c1ccc(CCNC(=O)c2ccc(Cl)cc2[N+](=O)[O-])cc1	26.8% (inactive)
C[C@H](CO)N1C[C@H](C)[C@@H](CN(C)S(=O)(=O)c2ccc(F)cc2)Oc2c(NC(=O)Nc3ccccc3)cccc2C1=O	3.72% (inactive)
CCOc1ccccc1Nc1nnc(SCC(=O)NCC2CCCO2)s1 (stereo unspecified)	6.79% (inactive)
CC(Sc1nncn1C)C(=O)NCCC1=CCCCC1 (stereo unspecified)	5.26% (inactive)
Cc1cccn2c(=O)c3cc(C(=O)NCCN4CCOCC4)c(=N)n(Cc4cccnc4)c3nc12	69.1% (active)
Cc1cc(NC(=O)c2cccc(N3C(=O)CCC3=O)c2)no1	11.9% (inactive)
CC(O)CNCCOc1cccc(Oc2ccccc2)c1 (stereo unspecified)	3.22% (inactive)
C[C@H](CO)N1C[C@H](C)[C@@H](CN(C)C(=O)NC2CCCCC2)Oc2ccc(NC(=O)c3ccncc3)cc2C1=O	1.49% (inactive)
O=C(O)CCC(=O)Nc1nc2ccc([N+](=O)[O-])cc2s1	78.8% (active)
CCN(CC)c1ccc(NC(=O)c2ccc(Cl)nc2)cc1	17.1% (inactive)
COc1ccccc1-c1nnc(NC(=O)c2ccc3ncsc3c2)o1	8.4% (inactive)
CC(=O)c1c(C)[nH]c(C(=O)COC(=O)CCOc2ccc(C)cc2)c1C	11.2% (inactive)
COc1cc(Cl)ccc1OCc1cc(C(=O)N(C)CCc2c(C)n[nH]c2C)no1	71.9% (active)
CC(=O)Nc1ccc(NC(=O)CSCc2cnn(-c3ccccc3)c2-n2cccc2)cc1	39.8% (active)
CCCCCCSc1ccc([C@@H]2[C@H]3C(=O)N(CC)C(=O)[C@H]3[C@]3(C(=O)OC)CCCCN23)cc1	3.69% (inactive)
COCCNc1nc(-c2ccccc2)nc2c1oc1ccccc12	19.4% (inactive)
O=C(O)C(NS(=O)(=O)c1cccc2nsnc12)c1ccccc1 (stereo unspecified)	40.5% (inactive)
O=c1c2cc([N+](=O)[O-])ccc2nc2n1CCC2	59.2% (active)
COc1cc(SC#N)ccc1N=Cc1c(C)[nH]n(-c2ccc(C)cc2)c1=O	14.1% (inactive)
CCC(=C/c1sc2ccc3ccccc3c2[n+]1C)/C=C1\Sc2ccc3ccccc3c2N1C	42.8% (active)

SMILES	inhibition
CSc1ccccc1OCc1cc(C(=O)N(C)CCc2c(C)n[nH]c2C)no1	43.7% (active)
O=C1COc2ccc(C(=O)COC(=O)c3ccccc3Cl)cc2N1	8.89% (inactive)
COc1ccc(Br)cc1CN(C)CC(=O)Nc1cc(Cl)cc(Cl)c1	22.9% (inactive)
Cc1cc(C)nc(N/N=C/c2c(C)oc3ccccc23)n1	24.7% (inactive)
COc1ccc(CNC(=O)COC(=O)C(CCSC)N2C(=O)c3ccccc3C2=O)cc1 (stereo unspecified)	9.55% (inactive)
CCOC(=O)C1C(c2ccc(Cl)cc2)NC(=S)NC1(O)C(F)(F)F (stereo unspecified)	2.06% (inactive)
COC(=O)N/N=C/c1c[n+]([O-])c2ccccc2[n+]1[O-]	101% (active)
COc1ccc(CCNC(=O)COC(=O)Cc2ccccc2F)cc1	2.3% (inactive)
COc1ccccc1NC(=O)C1CCCN1S(=O)(=O)c1ccc(Cl)cc1 (stereo unspecified)	62.4% (active)
CC1Cc2ccccc2N1S(=O)(=O)c1cccc(C(=O)OCC(=O)N2CCOCC2)c1 (stereo unspecified)	7.49% (inactive)
Cc1cccn2c(=O)c3cc(C#N)c(=NC(=O)c4cccnc4)n(CC4CCCO4)c3nc12 (stereo unspecified)	123% (active)
O=C1OC[C@@H]2CCCN2C(=O)[C@H](CC(=O)N(CCO)Cc2ccccc2)C/C=C\CC[C@@H]1Cc1ccc(F)cc1	4.88% (inactive)
CC(NC(=O)c1ccccc1C(=O)O)c1ccc(-n2ccnc2)cc1 (stereo unspecified)	14.7% (inactive)
Cc1cccc(NC(=O)c2ccc3nsnc3c2)c1C	34.9% (inactive)
Cc1cc(NC(=O)CN2C(=O)NC(CC(C)C)C2=O)no1 (stereo unspecified)	4.3% (inactive)
COc1ccc(CNC(=O)C[C@H]2C[C@H](C(=O)N3CCOCC3)[C@@]3(C)c4[nH]c5cc(CCC(=O)N(C)C)ccc5c4CCN3C2=O)cc1OC	1.77% (inactive)
COc1ccc(-n2c(C)cc(C(=O)COC(=O)c3cc(OC)c(OC)cc3NC(=O)c3cccs3)c2C)cc1	1.91% (inactive)
Cc1[nH]n(C)c(=O)c1N=Nc1ccc(S(C)(=O)=O)cc1	75.9% (active)
Cc1noc(C)c1CSCC(=O)Nc1nc2ccc(Oc3ccccc3)cc2s1	76% (active)
CC(C)(C)c1ccc(C(=O)NCC(=O)OCN2C(=O)c3ccccc3C2=O)cc1	-0.82% (inactive)
